The test deals with primary human hepatic stellate cells (donor 1). Briefly: scaled lipid accumulation score (0 = DMSO-like, 1 = nortriptyline-like); higher = stronger HSC inactivation (lipid re-accumulation), active = hit call of the paper. The following applies: 48 h.
Where [1] appears, read: library stock concentration: 3.33 mM.
[2] abbreviates: library stock concentration: 10 mM.
The mark [3] stands for this setting: library stock concentration: 1 mM.
The mark [4] stands for this setting: library stock concentration: 80 uM.
[5] abbreviates: library stock concentration: 400 uM.
Setting [6] is: library stock concentration: 2 mM.

Several values for one entry are separate records, joined by “and”; a condition that tells them apart may be missing. Equal values may be shown once. Where a name gives a salt, the structure may show the parent alone. Out of some 5,800 compounds screened, about 620 (11%) showed activity. Only a selection was taken, and actives are over-represented in it overall. Values without a mark were called inactive.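 Rule for the calls: active = score above a cut-off or among the top three wells of a plate; in these data no inactive exceeds 0.85.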

The source of these data is the supplement of paper PMC9135407.

Consider `C[C@]12C=CC(=O)N[C@@H]1CC[C@@H]1[C@@H]2CC[C@]2(C)[C@@H](C(=O)Nc3cc(C(F)(F)F)ccc3C(F)(F)F)CC[C@@H]12` [Dutasteride], for which the “scaled lipid accumulation score” value was at most 0 under setting [1] and 0.409 under setting [2].

Turning to `Cc1cc(Nc2nc(-c3ccccc3)nc3ccccc23)n[nH]1` [GSK-3 Inhibitor XIII], the “scaled lipid accumulation score” value under setting [1] was at most 0.

On to `CCCCCC=CCC=CCCCCCCCC(=O)OC(COC(=O)CCCCCCCCCCCCCCC)COP(=O)(O)OCCN` (centres undefined) [1-Palmitoyl-2-linoleoyl PE], for which the “scaled lipid accumulation score” value under setting [3] is 0.006.

In the case of `CCCCC/C=C\C/C=C\C/C=C\CCCCCCC(=O)OCC` [Dihomo-.gamma.-Linolenic Acid ethyl ester], the “scaled lipid accumulation score” value under setting [3] was 0.019.

On to `COc1ccc2cc(CC(=O)O)ccc2c1` [6-methoxy Naphthalene Acetic Acid], for which the “scaled lipid accumulation score” value under setting [3] was 0.002.

As for `CC#CCC(C)[C@@H](O)/C=C/[C@@H]1[C@H]2C/C(=C/CCCC(=O)O)C[C@H]2C[C@H]1O` (stereo partly drawn) [15(R)-Iloprost], the “scaled lipid accumulation score” value under setting [3] was at most 0.

With `CC(C)(C(=O)NCC(F)(F)C(F)(F)F)C(=O)N[C@@H]1C(=O)Nc2ccccc2-c2ccccc21`, the “scaled lipid accumulation score” value is at most 0 under setting [1] and at most 0 under setting [2].

For `CC(=O)Nc1c(I)cc(I)c(C(=O)O)c1I` [Acetriazoic acid], the “scaled lipid accumulation score” value is, setting by setting: (library stock concentration: 3.6 mM) 0.001; under setting [2], at most -0.027.

Consider `CSc1nc(-c2ccnc(NC(C)c3ccccc3)c2)c(-c2ccc(F)cc2)[nH]1` (centres undefined) [p38 MAP Kinase Inhibitor III], for which the “scaled lipid accumulation score” value under setting [1] is at most 0.

With `CCCCCCCCCCCCCCCC(=O)OC(CC(=O)O)C[N+](C)(C)C` (racemic) [Palmitoyl-DL-Carnitine chloride], the “scaled lipid accumulation score” value under setting [2] was 0.446.

On to `[O-]/[N+](=N\O[C@@H]1O[C@H](CO)[C@H](O)[C@H](O)[C@H]1O)N1CCCC1` [.beta.-Gal-NONOate], for which, under setting [3], the “scaled lipid accumulation score” value was at most 0.

As to `CCCCC/C=C\C/C=C\CCCCCCCC(=O)O` [Linoleic Acid (peroxide free)], the “scaled lipid accumulation score” value under setting [3] was 0.024.

For the compound `CCCCC/C=C\C/C=C\CCCCCCCC(=O)O` [Linoleic acid], under setting [3], the “scaled lipid accumulation score” value was at most -0.021.

As for `CCCCC[C@H](O)/C=C/[C@H]1C(=O)C[C@H](O)[C@@H]1C/C=C\CCCC(=O)O` [Prostaglandin  D2], under setting [3], the “scaled lipid accumulation score” value is at most -0.021.

With `CCCCC[C@H](O)/C=C/[C@H]1C(=O)C[C@H](O)[C@@H]1C/C=C\CCCC(=O)O` [Prostaglandin D2], the “scaled lipid accumulation score” value under setting [3] was at most 0.

Regarding `COc1cc2c(Oc3ccc(NC(=O)C4(C(=O)Nc5ccc(F)cc5)CC4)cc3F)ccnc2cc1OCCCN1CCOCC1` [listing 1 of 2 here], the “scaled lipid accumulation score” value is 0.524 under setting [4]; 0.545 under setting [5]; 0.834 under setting [6]; 0.842 and 0.706 under setting [2].

Take `COc1cc2nccc(Oc3ccc(NC(=O)C4(C(=O)Nc5ccc(F)cc5)CC4)cc3)c2cc1OC` [Cabozantinib malate (XL184)]: the “scaled lipid accumulation score” value is 0.354 under setting [1] and 0.677 under setting [2].

On to `COc1cc2c(Oc3ccc(NC(=O)C4(C(=O)Nc5ccc(F)cc5)CC4)cc3F)ccnc2cc1OCCCN1CCOCC1` [listing 2 of 2 here], for which the “scaled lipid accumulation score” value under setting [1] was 1.09 (active).

As for `COc1cc2nccc(Oc3ccc(NC(=O)C4(C(=O)Nc5ccc(F)cc5)CC4)cc3)c2cc1OC`, the “scaled lipid accumulation score” value is 0.011 under setting [4]; at most -0.016 under setting [5]; 0.189 under setting [6]; 0.757 under setting [1]; 0.459 and 0.491 under setting [2].

`O=C(NCCCNc1nc(Nc2cccc(NC(=O)N3CCCC3)c2)ncc1I)c1cccs1` [listing 1 of 4 here]: the “scaled lipid accumulation score” value under setting [2] was 1.07 (active).

For `O=C(Nc1cccc(Nc2ncc(Br)c(NCCc3c[nH]cn3)n2)c1)N1CCCC1`, the “scaled lipid accumulation score” value under setting [2] is 0.978 (active).

For the compound `NCCC(=O)NCCc1c[nH]cn1` [Carcinine], the “scaled lipid accumulation score” value is 0.074.

For the compound `O=C(Nc1cccc(Nc2ncc(Br)c(NCCc3cnc[nH]3)n2)c1)N1CCCC1`, the “scaled lipid accumulation score” value under setting [4] was at most 0; the “scaled lipid accumulation score” value under setting [5] was ≤ 0 and ≤ -0.005; the “scaled lipid accumulation score” value under setting [6] is ≤ 0 and ≤ -0.005; the “scaled lipid accumulation score” value under setting [1] is at most 0; the “scaled lipid accumulation score” value under setting [2] was 0.029 and 0.7.

Regarding `O=C(NCCCNc1nc(Nc2cccc(NC(=O)N3CCCC3)c2)ncc1I)c1cccs1` [listing 2 of 4 here], the “scaled lipid accumulation score” value runs as follows: under setting [4], at most -0.016; under setting [5], ≤ -0.016 and ≤ -0.005; under setting [6], ≤ -0.016 and 0.235; under setting [1], 0.048.

`O=C(NCCCNc1nc(Nc2cccc(NC(=O)N3CCCC3)c2)ncc1I)c1cccs1` [listing 3 of 4 here]: the “scaled lipid accumulation score” value under setting [2] was 0.937 (active).

Take `O=C(NCCCNc1nc(Nc2cccc(NC(=O)N3CCCC3)c2)ncc1I)c1cccs1` [listing 4 of 4 here]: the “scaled lipid accumulation score” value under setting [2] was 1.2 (active).

In the case of `CC(=O)Oc1ccc2c(c1)CCC1C2CC[C@]2(C)C(=O)CCC12` (some centres undefined) [Estrone acetate], the “scaled lipid accumulation score” value under setting [2] was at most 0.

As for `CCCCn1c(=O)c2c(ncn2CC(C)=O)n(CCCC)c1=O` [Denbufylline], the “scaled lipid accumulation score” value (library stock concentration: 6.2 mM) was at most -0.006.

For the compound `CCCCc1nc2ccn(Cc3cccs3)c(=O)c2n1Cc1ccc(-c2ccccc2-c2nn[nH]n2)cc1`, the “scaled lipid accumulation score” value under setting [2] was at most -0.006.

In the case of `Cc1cc(C(=O)O)sc1C(N)C(=O)O` (centres undefined), under setting [2], the “scaled lipid accumulation score” value is 0.007.

As to `CCCn1c(=O)[nH]c(=O)c2[nH]cnc21` [3-n-Propylxanthine], the “scaled lipid accumulation score” value under setting [2] was at most 0.

For `CCOC(=O)c1[nH]c2cc(Cl)ccc2c1C(C(=O)NC(C)(C)C)N(C=O)Cc1ccc(Cl)cc1` (centres undefined), the “scaled lipid accumulation score” value under setting [1] is at most -0.009 and the “scaled lipid accumulation score” value under setting [2] is 0.547.

Turning to `Nc1nc(SCc2ccc([N+](=O)[O-])cc2)c2ncn([C@@H]3O[C@H](CO)[C@H](O)C3O)c2n1` (stereo partly drawn) [S-(4-Nitrobenzyl)-6-thioguanosine], the “scaled lipid accumulation score” value under setting [2] was 0.41.

As for `O=C(O)CCC/C=C\C[C@H]1[C@@H](O)CC(=O)[C@@H]1/C=C/[C@@H](O)CCc1ccccc1` [17-phenyl trinor Prostaglandin D2], under setting [3], the “scaled lipid accumulation score” value was at most 0.

Consider `CNc1nc(-c2ccc3c(N)n[nH]c3c2)cc(N2C[C@@H](C(=O)NC3CCCCC3)CC[C@H]2C)n1`, for which the “scaled lipid accumulation score” value by setting is: under setting [4], at most -0.016; under setting [5], at most -0.016; under setting [6], at most -0.016; under setting [1], at most 0; under setting [2], 0.741 and 0.773.

On to `CN(NC(=O)CC(=O)NN(C)C(=S)c1ccccc1)C(=S)c1ccccc1` [Elesclomol (STA-4783)], for which the “scaled lipid accumulation score” value is at most 0 under setting [1] and at most 0 under setting [2].

Turning to `Cn1c(-c2ccc3c(c2)OCO3)cc(=O)c2ccccc21` [Graveoline], the “scaled lipid accumulation score” value is at most 0.

As to `O=c1cc(-c2ccccc2F)[nH]c2cc3c(cc12)OCO3` [CHM-1 hydrate], under setting [2], the “scaled lipid accumulation score” value is 0.875 (active).

Turning to `O=C(NC(NC(=S)Nc1ccc(F)c([N+](=O)[O-])c1)C(Cl)(Cl)Cl)C(c1ccccc1)c1ccccc1` (centres undefined), the “scaled lipid accumulation score” value was at most 0 under setting [4]; 0.081 under setting [5]; 0.01 under setting [6]; at most -0.009 under setting [1]; 0.019 and 0.171 and 0.352 under setting [2].

For the compound `O=C(NC1CCNCC1)c1n[nH]cc1NC(=O)c1c(Cl)cccc1Cl`, the “scaled lipid accumulation score” value runs as follows: under setting [4], 0.367; under setting [5], 0.117 and 0.282; under setting [6], 0.26 and 0.49; under setting [1], 0.109; under setting [2], 0.212 and 0.239 and 0.462.

On to `C[C@H](CCCO)[C@H]1CC[C@H]2[C@@H]3[C@H](O)C[C@H]4C[C@H](O)CC[C@]4(C)[C@H]3C[C@H](O)[C@]12C` [Petromyzonol], for which the “scaled lipid accumulation score” value under setting [3] was 0.043.

For `Cn1cc(-c2ccc(F)c(C(F)(F)F)c2)nc1C1CCN(c2ncnc3[nH]ncc23)CC1`, the “scaled lipid accumulation score” value is 0.021 under setting [4], 0.015 under setting [5], 0.054 under setting [6] and 0.371 under setting [2].

With `CCc1ccc2c(O)c3c(cc2c1C(=O)OC)C(=O)c1c(O)ccc(O)c1C3=O` [Bisanhydrorutilantinone], under setting [2], the “scaled lipid accumulation score” value was 0.11.

On to `CCCCC[C@@H](O)/C=C/[C@@H]1[C@@H](C/C=C\CCCC(=O)O)[C@@H](O)C[C@H]1O` [15(R)-Prostaglandin F2.alpha.], for which, under setting [3], the “scaled lipid accumulation score” value is at most 0.

Regarding `C=C1CC2(O)OC3(CC2C(C)C)C(C)CCC13` (centres undefined) [Curcumol], the “scaled lipid accumulation score” value by setting is: under setting [1], at most 0; under setting [2], at most 0.

With `CCn1c2ccccc2c2cc(Nc3ccnc(NCCCN4CCOCC4)n3)ccc21`, the “scaled lipid accumulation score” value was 0.673 under setting [1] and 0.087 under setting [2].

In the case of `CCn1c(=O)[nH]c2ccccc21`, the “scaled lipid accumulation score” value under setting [2] was at most -0.006.

`CCn1c2ccccc2c2cc(CNC)ccc21.Cl`: under setting [2], the “scaled lipid accumulation score” value was 0.872 (active).

Turning to `CCCCCCCC/C=C\CCCCCCCC(=O)NCCS(=O)(=O)O` [N-Oleoyl Taurine], the “scaled lipid accumulation score” value under setting [3] is 0.011.

With `C[C@@H](Oc1cc(-c2cnn(C3CCNCC3)c2)cnc1N)c1c(Cl)ccc(F)c1Cl` [listing 1 of 2 here], the “scaled lipid accumulation score” value by setting is: under setting [4], at most 0; under setting [5], 0.145; under setting [6], 0.477; under setting [2], 0.242.

On to `C[C@@H](Oc1cc(-c2cnn(C3CCNCC3)c2)cnc1N)c1c(Cl)ccc(F)c1Cl` [listing 2 of 2 here], for which the “scaled lipid accumulation score” value was 0.909 (active) under setting [1] and 0.863 (active) under setting [2].

For `CC(Oc1cc(-c2cnn(C3CCNCC3)c2)cnc1N)c1c(Cl)ccc(F)c1Cl` [(S)-crizotinib], the “scaled lipid accumulation score” value under setting [1] is 0.504 and the “scaled lipid accumulation score” value under setting [2] is 0.396.

In the case of `CCCCCCCCCCCCCCCCOC[C@H](COP(=O)([O-])OCC[N+]1(C)CCCC1)OC(C)=O` [Pyrrolidino PAF C-16], under setting [3], the “scaled lipid accumulation score” value was at most 0.

Consider `C[N+]1(C)CCCC1C(=O)O` (centres undefined) [Stachydrine hydrochloride], for which the “scaled lipid accumulation score” value is 0.046.

For `O=C(/C=C\n1cnc(-c2cc(C(F)(F)F)cc(C(F)(F)F)c2)n1)N1CC(F)(F)C1`, the “scaled lipid accumulation score” value reads like this: under setting [1], at most -0.009; under setting [2], 0.294.

As to `CCCCC[C@](C)(O)/C=C/[C@@H]1[C@@H](C/C=C\CCCC(=O)OC)[C@@H](O)C[C@H]1O` [15(S)-15-methyl Prostaglandin F2.alpha. methyl ester], the “scaled lipid accumulation score” value under setting [3] is at most 0.
